Bioassay records from PubChem BioAssay.
TexasRed fluor: counter-screen for TRb-SRC2 inhibitors: fluorescence interference; TRb/SRC2 Texas Red total fluorescence interference; Potency, µM (top dose mostly 106 µM); hit rate 0.29% among 280,000; AID 1479; active means well fitted curve in either direction with a large enough effect; inconclusive means small, poorly fitted or top-dose-only effect
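Human TRβ ligand-binding domain (0.6 uM) and Texas Red SRC2 peptide (20 nM) in Tris buffer with 1 uM T3 and 5% DMSO were incubated with pinned compound for 5 hr at ambient temperature. Total fluorescence was computed as S + 2P (555/632 nm).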
TRb SRC2 PPI: TRbeta-SRC2 interaction inhibition | Potency, µM (doses to about 106 µM), actives largely listed as inhibitors | hit rate 0.065% among 280,000 | TRbeta-SRC2 peptide binding, fluorescence polarization; receptor liganded with 1 µM T3 | AID 1469; further: nearly all actives have a fitted effect of over 50% in size
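Human TRb ligand-binding domain (0.6 uM) is mixed with 20 nM Texas Red SRC2 peptide and 1 uM T3; after compound addition and 5 hr at ambient temperature, polarization is measured and normalized to unbound and bound controls.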
Tau fibril ThT: blocks human tau fibril formation measured by thioflavin T; P10636; recombinant tau K18 P301L, heparin-induced fibrillization, ThT fluorescence; Potency, µM (highest dose often 57.4 µM), actives largely listed as inhibitors; hit rate 2.1% among 270,000; AID 1460; further: nearly all actives have a fitted effect of over 55% in size
Target sequence (P10636 561-689 P618L limits assumed): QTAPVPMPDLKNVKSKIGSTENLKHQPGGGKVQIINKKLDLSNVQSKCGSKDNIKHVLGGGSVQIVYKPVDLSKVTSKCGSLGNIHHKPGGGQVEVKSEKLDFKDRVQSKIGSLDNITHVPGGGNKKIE
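Fibril formation assay: tau K18 P301L at 15 uM with trace Alexa 594 label, heparin inducer 20 uM, pH 7 sodium acetate buffer, 37 C for 6 hr; endpoint ThT signal.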
RGS12 GoLoco inh: RGS12 GoLoco-Gai1 interaction inhibition. P63096. Gai1:RGS12 GoLoco peptide FP, rhodamine, 10 min. Potency, µM (titrated, usually from 61.6 µM), most hits filed as inhibitors. hit rate 0.44% among 230,000. AID 880; active means well fitted inhibition curve with a large enough effect, not every such curve was filed as active; inactive means no such curve, though single readings can be large or run the other way; further: nearly all actives have a fitted effect of over 30% in size
Target sequence (P63096 whole entry, looked up): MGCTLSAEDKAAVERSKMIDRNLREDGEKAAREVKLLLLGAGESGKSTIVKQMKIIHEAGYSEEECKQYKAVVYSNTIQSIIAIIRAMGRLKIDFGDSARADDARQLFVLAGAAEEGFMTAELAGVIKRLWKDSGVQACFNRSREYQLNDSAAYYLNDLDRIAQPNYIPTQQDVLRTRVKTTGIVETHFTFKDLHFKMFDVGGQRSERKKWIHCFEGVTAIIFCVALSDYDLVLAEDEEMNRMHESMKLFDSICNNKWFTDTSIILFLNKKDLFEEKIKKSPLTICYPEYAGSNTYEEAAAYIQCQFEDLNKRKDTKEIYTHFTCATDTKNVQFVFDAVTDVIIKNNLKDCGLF
Tau fluor cs: counter-screen for tau fibril formation inhibitors. Potency, µM (top dose mostly 57.7 µM). AID 1463. hit rate 0.93% among 280,000. tau K18 P301L Alexa594 fluorescence, heparin fibrillization; further: nearly all actives have a fitted effect of over 55% in size
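Human tau K18 P301L (15 uM unlabeled, 0.24 uM Alexa 594-labeled) in 100 mM sodium acetate pH 7 with 20 uM heparin, 6 hr at 37 C. ThT 30 uM added, 1 hr ambient; Alexa 594 FP and total fluorescence read at 555/632 nm.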
Tau fibril FP: tau fibrillization inhibition (FP); K18 P301L tau heparin fibrillization, Alexa594 FP, 6 h; Potency, µM (titrated, usually from 57.7 µM), actives largely listed as inhibitors; hit rate 0.39% among 280,000; AID 1468; further: nearly all actives have a fitted effect of over 55% in size
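Recombinant K18 P301L […], labeled with Alexa 594 at 0.24 uM over 15 uM unlabeled; heparin inducer 20 uM final; 37 C, 6 hr; FP endpoint.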
Hits are given with their value; – = inactive; ? = inconclusive; · = no result shown; [ ] = dose if it differs, or a comment. Shown are actives, neighbours in structure and some others; about 3.2% of the full set was active somewhere. Unless noted, the call rests on the fitted dose curve; in most records, active means well fitted curve in the direction sought with a large enough effect; inconclusive means small, poorly fitted or top-dose-only effect, or another doubt; inactive means no such curve, though single readings can be large; an effect the other way counts as inactive or inconclusive.

SMILES | TexasRed fluor | TRb SRC2 PPI | Tau fibril ThT | RGS12 GoLoco inh | Tau fluor cs | Tau fibril FP
CC(C)n1c(=S)[nH]c2c1c(=O)[nH]c(=O)n2C | – | – | ? | 10µM | – | ?
Cc1cccc(NCC(=O)N/N=C\c2cccc(Oc3ccccc3)c2)c1 | – | – | ? | – | ? | ?
COc1ccc(NS(=O)(=O)c2ccc3c(c2)[C@H]2C=CC[C@H]2[C@@H](c2ccc(C(=O)O)cc2)N3)cc1 | – | – | 25µM | · | ? | –
O=C(Nc1ccc(Cl)cc1)c1cnn2c1NC(c1ccccc1)=CC2c1ccccc1 (stereo not drawn) | – | – | ? | · | 10µM[quencher] | ?
COc1ccccc1NC(=O)c1c(NCc2ccc(C)o2)sc2c1CCCCC2 | – | – | 25.1µM | · | ? | ?
O=C(O)[C@H](Cc1c[nH]c2ccccc12)N1C(=O)c2ccccc2C1=O | · | · | · | –[14.2 µM] | · | ·
Cc1ccccc1S(=O)Cc1ccc(C(=O)NC2CCCCCC2)o1 (stereo not drawn) | – | – | – | · | – | –
S=C(NCc1ccc2c(c1)OCO2)Nc1ccc(-c2nc3ccccc3[nH]2)cc1 | – | – | ? | – | 13µM[quencher] | ?
CN(C)c1ccc(NC(=O)Nc2cccc(Cl)c2)cc1 | – | – | 13µM | – | 14µM[quencher] | –
O=S(=O)(NN1CCOCC1)c1ccc(Cl)s1 | – | – | ? | – | – | ?
COC(=O)C/C=C\[C@H](C)[C@@H](OCc1ccccc1Br)C(C)C | –[11.2 µM] | –[11.2 µM] | –[11.5 µM] | · | –[11.6 µM] | –[11.6 µM]
COc1cc(OC)c(NC(=O)C2CCN(S(=O)(=O)c3c(C)noc3/C=C/c3c(C)cc(C)cc3C)CC2)cc1Cl | – | – | – | · | – | –
COc1ccc2c(c1)Cc1sc(NC(=O)c3cccnc3)nc1-2 | – | – | 7.9µM | – | ? | ?
Cn1c(=O)c(-c2cc(F)cc(F)c2)nc2cnc(Nc3ccccc3)nc21 | · | · | · | – | · | ·
O=C(/C=C/c1ccccc1)Nc1sc2c(c1C(=O)O)CCC2 | – | – | 10µM | – | ? | –
COC(=O)c1cc(C)nc(Sc2ccccc2N)n1 | – | – | 28µM | – | ? | ?
COc1cc(N/N=C/c2ccc(N(C)C)cc2)ncn1 | – | – | ? | – | ? | –
CC[n+]1c(/C=C/N(C)c2ccccc2)oc2ccccc21 | – | – | – | · | – | –
CCn1c(SCC(=O)N/N=C/c2ccc(OC)c(OC)c2)nc2ccccc21 | – | – | – | – | – | –
Cn1cc(S(=O)(=O)N2CCCC2)cc1C(=O)Nc1ccc(C(F)(F)F)cc1 | 44.7µM[quencher] | – | – | · | – | –
COc1ccc(NC(=O)Cn2nc(SC)c(S(=O)(=O)c3ccc(C)cc3)c2N)cc1OC | – | – | – | · | – | –
COc1ccc(-c2cc(-c3c(O)c(OC)c4occc4c3OC)[nH]n2)cc1 | – | – | 11.2µM | – | 12.6µM[quencher] | –
CC[C@H](C)[C@H](NC(=O)[C@H](Cc1ccc(O)cc1)NC(=O)[C@@H](NC(=O)[C@H](CCCN=C(N)N)NC(=O)[C@@H](N)CC(=O)O)C(C)C)C(=O)N[C@@H](Cc1ccc(N)cc1)C(=O)N1CCC[C@H]1C(=O)N[C@@H](Cc1ccccc1)C(=O)O | – | – | · | · | · | ·
CC(C)CC(C)(O)C#CC(C)(O)CC(C)C (stereo not drawn) | – | – | · | · | · | ·
Cc1nc2ccc(S(=O)(=O)CCC(=O)Nc3ccc(C(C)C)cc3)cc2s1 | – | – | – | · | – | –
SMILES | TexasRed fluor | TRb SRC2 PPI | Tau fibril ThT | RGS12 GoLoco inh | Tau fluor cs | Tau fibril FP
Cc1cc2oc(C(=O)Nc3c(C(=O)Nc4ccccc4)oc4ccccc34)cc(=O)c2cc1C | – | – | – | · | – | –
Cc1c(NC(=O)c2cccc3c(Cl)cccc23)cccc1-c1nc2ccccc2o1 | – | – | – | · | – | ?
CCc1ccc(NCc2cc3ccc(OC)cc3n(CC(=O)Nc3ccccc3C)c2=O)cc1 | – | – | – | · | ? | –
COc1cccc(Cn2c(=O)cnc3cnc(Oc4cccc(Cl)c4)nc32)c1 | · | · | · | – | · | ·
Nc1ccc2oc3ccc(N)cc3c(=O)c2c1 | – | – | 14.1µM | – | – | –
O=C(Nc1sc2c(c1C(=O)Nc1cccc(Cl)c1)CCCC2)c1cccs1 | – | – | 11.2µM | · | – | ?
CC(C)CC1=NN2C(=N)/C(=C\c3coc4ccccc4c3=O)C(=O)N=C2S1 | – | – | 32µM | – | ? | ?
Cc1ccc2nsnc2c1S(=O)(=O)Nc1cccc2cccnc12 | – | – | · | · | · | ·
CCc1cccc(CC)c1NC(=O)CCS(=O)(=O)c1ccc2c(c1)CCN2C(C)=O | – | – | – | · | – | –
N#Cc1cc(Oc2cccc3cccnc23)c(-n2nnc3ccccc32)cc1C#N | – | – | – | · | 15.8µM[quencher] | –
COc1ccc(-c2nc(CS(=O)CC(=O)NCCc3ccccc3)c(C)o2)cc1OC (stereo not drawn) | – | – | ? | · | – | –
C[C@H](C(=O)O)c1ccc2cc(O)ccc2c1 | – | – | · | · | · | ·
N#C/C(=C\c1ccc(-c2ccccc2Cl)o1)C(=O)Nc1nc2ccccc2s1 | – | – | 3.55µM | – | – | –
CCNc1nc(N)nc(Cl)n1 | – | – | · | · | · | ·
COc1ccccc1C1C2=C(N=c3s/c(=C/c4cccc(OCC(=O)O)c4)c(=O)n31)c1ccccc1CC2 (stereo not drawn) | – | – | 15.8µM | – | ? | ?
O=C(Nc1nc2ccc(Cl)cc2s1)c1ccc(N2CCCCC2)c([N+](=O)[O-])c1 | – | ? | 1.3µM | – | – | –
CO[C@@H]1COC(=O)C/C=C\[C@@H](C)[C@@H]2C=C[C@H](O)[C@@H](COC(=O)CCC[C@H]1C)O2 | –[11.2 µM] | –[11.2 µM] | –[11.5 µM] | · | –[11.6 µM] | –[11.6 µM]
C=CC[n+]1c(-c2ccc(Cl)cc2Cl)csc1Nc1c(C)n(C)n(-c2ccccc2)c1=O | – | – | ? | – | – | –
O=C(Nc1ccc2nc(SCC(=O)N3CCCC3)sc2c1)c1ccc(Br)cc1 | ? | – | ? | · | – | ?
CN1C2CCC1/C(=C\c1ccccc1)C(=O)/C2=C\c1ccccc1 | – | – | 16µM | – | – | ?
CCCCC1CCC(CCCC(C)CCC(=O)O)CC1 (stereo not drawn) | – | – | ? | · | – | –
O=C1OC(=O)c2c(Cl)c(Cl)c(Cl)c(Cl)c21 | – | – | · | – | · | ·
COc1ccc(NC(=O)N2CCOc3ccc(Cl)cc32)cc1 | ? | – | – | · | 8.91µM[quencher] | –
CCOC(=O)C1(C)/C(=N/Nc2ccccc2)C(=O)C(=O)N1c1ccccc1 (stereo not drawn) | – | – | 17.8µM | – | – | –
CCOC(=O)c1c(NC(=O)CSc2c[nH]c3ccccc23)sc2c1CCC2 | – | – | – | – | 10µM[quencher] | ?
NCC(=O)N[C@@H](CCCN=C(N)N)C(=O)NCC(=O)N[C@@H](CC(=O)O)C(=O)N[C@@H](CC(N)=O)C(=O)N1CC[C@@H](C(=O)O)C1 | – | – | – | – | – | –
